Assay results reported in PubChem BioAssay AID720533 (National Center for Advancing Translational Sciences (NCATS), 2013).
The whole screen tested about 18,000 compounds, of which about 750 (4.2%) were called active. Inconclusive results (about 13%) are left out. Calls come from the whole dose curve; tested in HEK293 cells. Many of the other results were omitted from the sample, so actives are more common in it than they were.

assay: qHTS for Inhibitors of binding or entry into cells for Lassa Virus; details: Lassa virus pseudotyped entry inhibition, cell-based qHTS; series mostly up to 49.2 µM; activity change, negative = inhibition: at the top concentration
% is set by controls: 0 for no effect and ±100 for the full control effect; potency is the fitted concentration of half-maximal effect.

| Structure (SMILES) | activity change, negative = inhibition | Potency |
| --- | --- | --- |
| Cc1nc2cc(NC(=O)[C@@H]3C[C@@H](Sc4ccccn4)CN3Cc3ccccc3C)ccc2s1 | -6.47% (inactive) |  |
| CC1OC(OCC2OC(Oc3c(-c4ccc(O)c(O)c4)oc4cc(O)cc(O)c4c3=O)C(O)C(O)C2O)[C@@H](O)C(O)C1O (some centres undefined) | -10.4% (inactive) |  |
| OCC1CCCN(c2nc3cc4c(cc3cc2CNCc2cccs2)OCO4)C1 (centres undefined) | -0.156% (inactive) |  |
| O=C(Nc1cccc(C(F)(F)F)c1)c1cc(Br)cc(Br)c1O |  | 3.98 µM (active) |
| COc1ccc(Nc2ncnc3ccc(OC)cc23)cc1 | 4.87% (inactive) |  |
| C/C=C(\C)C(=O)OC1C(OC(=O)C2(C)OC2C)c2cc3ccc(=O)oc3cc2OC1(C)C (centres undefined) | 4.77% (inactive) |  |
| Cc1csc(-c2nc3ccccc3n2C)n1 | 29.1% (inactive) |  |
| C=C(C)C(O)C=CC=Cc1ccccc1 (centres undefined) | 46.4% [at 8.59 µM] (inactive) |  |
| CCCN(C/C=C/I)C1CCc2ccc(O)cc2C1 (centres undefined) | 3.69% (inactive) |  |
| c1ccc(CN2CCN(Cc3ccc4c(c3)CN(Cc3c[nH]c5ccccc35)CCO4)CC2)nc1 | -8.46% (inactive) |  |
| CNC(=O)C[C@H]1C(=O)N(Cc2ccccc2)C[C@@H]1CSC | 7.21% (inactive) |  |
| CNc1ncnc2ccc(-c3cccc(NS(C)(=O)=O)c3)cc12 | -5.28% (inactive) |  |
| COc1cccc([C@@H]2Oc3ccc(Br)cc3C(=O)[C@H]2OC(=O)NCCc2ccc(OC)c(OC)c2)c1 | 33% (inactive) |  |
| CCN1CCN(C(=O)N[C@@H](C(=O)N[C@@H]2C(=O)N3C(C(=O)O)=C(CSc4nnnn4C)CS[C@H]23)c2ccc(O)cc2)C(=O)C1=O | -8.09% (inactive) |  |
| Cc1cnc(C(=O)N2CCOc3ccc(CN4CCCC(C(=O)c5cccnc5)C4)cc3C2)[nH]1 (centres undefined) | -5.06% (inactive) |  |
| Nc1nc(/C(=C/CC(=O)O)C(=O)N[C@@H]2C(=O)N3C(C(=O)O)=CCS[C@H]23)cs1 | -7.09% (inactive) |  |
| CCOC(=O)C1C/C(=C\C(C)=O)c2cccc(C(F)(F)F)c2O1 (centres undefined) | 7.88% (inactive) |  |
| CCOC(=O)CCN1C(=O)[C@@H]2[C@H]3[C@H](O)[C@H](O)CC(=NOCC(C)C)[C@@H]3CC[C@H]2C1=O | -24.6% [at 8.59 µM] (inactive) |  |
| COc1c(O)cc2oc(-c3ccc(O)c(O)c3)cc(=O)c2c1O | -13.1% (inactive) |  |
| O=C(O)CCC(=O)O | -0.191% (inactive) |  |
| COCOc1cc(OC)ccc1C(=O)/C=C/c1ccc([N+](=O)[O-])cc1 | -5.23% (inactive) |  |
| CCCCCCN1C[C@@H](O)[C@H](n2cc(-c3ccc(F)cc3)nn2)C[C@H]1c1ccccc1 | -27.3% (inactive) |  |
| COc1ccc(CN(C)CCn2cc(C(=O)N3CCSCC3)nn2)cc1C | -12% (inactive) |  |
| CCOC(=O)C1=C(C(=O)OCC)C(C(=O)OCC)N(S(=O)(=O)C(F)(F)F)c2ccccc21 (centres undefined) | -6.28% (inactive) |  |
